About 83,000 compounds went through this panel and 20% of them were active in at least one assay; those are over-represented in the sample as a whole.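 Method: cells in 96-well plates; compound added at one concentration; 48 h incubation; percent growth measured; values under 10 scored active.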 A number with no mark means an inactive call. Calls of active or inactive are those of the source.
System: M14 melanoma
Experiment: NCI-60 one-dose screen, 48 h (100 = growth as untreated, 0 = no growth, -100 = all killed)
Conditions: 10 µM unless noted

Point of comparison: `CC1(C)[C@@H](O)CC[C@]2(C)[C@H]3CC[C@@H]4[C@H]5[C@H](c6cn(-c7ccccc7)nn6)CC[C@]5(CO)CC[C@@]4(C)[C@]3(C)CC[C@@H]12`, growth 90.5%. Against it:
- O=C(Nc1nccs1)c1noc2ccccc12 — higher, 96%
- Cc1cc2ccccc2c[n+]1CC(=O)c1ccc(-c2ccccc2)cc1 — lower, 47.3%
- O=C1Nc2ccc(Cl)cc2/C1=N/c1nc(-c2ccc(F)cc2)cs1 — lower, 38.7%
- COc1cc(/C=N/Nc2nc(-c3ccc(F)cc3)c(C#N)c(N3CCOCC3)n2)ccc1O — higher, 114%
- C=C(C)[C@@H]1CC[C@]2(C(=O)N=C=S)CC[C@]3(C)[C@H](CC[C@@H]4[C@@]5(C)CCC(=O)C(C)(C)[C@@H]5CC[C@]43C)[C@@H]12 — lower, 39.3%
- O=c1c2ccccc2n(CC(O)CN2CCCC2)c2c(Br)cccc12 (stereo unspecified) — higher, 98.7%
- COc1cc(-c2cn(-c3ccc(Cl)c(Cl)c3)c(=O)[nH]2)cc(OC)c1OC — higher, 95.2%
- COC(=O)c1ccc2c(c1)n(Cc1ccc3ccccc3c1)c[n+]2Cc1ccc2ccccc2c1 — lower, 14.1%
- O=C1NN(c2ccccc2)C(c2ccc(Cl)cc2)N2CCC[C@H]12 (stereo partly specified) — higher, 97.9%
- Nc1ccccc1NS(=O)(=O)c1ccc(Cl)cc1 — higher, 97.1%
- CCCCCCN1C(=O)CN=C1Nc1ccc2cc3ccc(NC4=NCC(=O)N4CCCCCC)cc3nc2c1 — lower, 68.2%
- Nc1n[nH]c2cccc(C#Cc3cccc(NC(=O)c4cc(N5CCOCC5)cc(C(F)(F)F)c4)c3)c12 — lower, 19.2%
- Cc1cnc(SCc2ccc(Cl)cc2Cl)nc1Nc1ccc(Cl)c(Cl)c1 — higher, 98.7%

`C=C(C)[C@@H]1CC[C@]2(C(=O)OCCCC[P+](c3ccccc3)(c3ccccc3)c3ccccc3)CC[C@]3(C)[C@H](CC[C@@H]4[C@@]5(C)CC[C@H](OC(=O)C(Cl)Cl)C(C)(C)[C@@H]5CC[C@]43C)[C@@H]12` was tested, and the growth was -56.1% (active).
With `COc1cc(/C=C/C(=O)c2ccc(NC(=O)CSc3nnc(-c4cc(OC)c(OC)c(OC)c4)n3-c3ccccc3)cc2)cc(OC)c1OC` the growth was -9.25% (active).

— PubChem BioAssay (NCI)
